# From the supplement of paper PMC12282887
# ± gives the standard deviation of the averaged measurements.
# Tests used:
# Assay in all cases: promoter activity interaction Z-score (Lux/OD deviation from empty-vector control); higher = stronger promoter induction by the compound
# [1] = tested on: E. coli BW25113 acrABp lux reporter
# Summary of the method: (§1)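 E. coli BW25113 luxCDABE reporter strains grew at 37°C in 40 µl LB Lennox in 384-well plates, with OD600 and luminescence read every 30 min for 12 h. After integration over 0–8 h for wild type or 1–9 h for deletion strains, wells under 10% of the median growth value were removed. Each score is the Z-transformed residual of growth-normalised luminescence fitted against a control.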
# [2] = tested on: E. coli BW25113 marRABp lux reporter
# Summary of the method: as §1
# [3] = tested on: E. coli BW25113 micFp lux reporter
# Summary of the method: as §1
# [4] = tested on: E. coli BW25113 ompFp lux reporter
# Summary of the method: as §1
# [5] = tested on: E. coli BW25113 robp lux reporter
# Summary of the method: as §1
# [6] = tested on: E. coli BW25113 soxSp lux reporter
# Summary of the method: as §1
# [7] = tested on: E. coli BW25113 tolCp lux reporter
# Summary of the method: as §1
# [8] = 23 µg/ml, genetic background: wild type
# [9] = 23 µg/ml, genetic background: ΔmarA
# [10] = 23 µg/ml, genetic background: Δrob
# [11] = 23 µg/ml, genetic background: ΔsoxS
# [12] = 46 µg/ml, genetic background: wild type
# [13] = 46 µg/ml, genetic background: ΔmarA
# [14] = 46 µg/ml, genetic background: Δrob
# [15] = 46 µg/ml, genetic background: ΔsoxS
# [16] = 92.1 µg/ml, genetic background: wild type
# [17] = 92.1 µg/ml, genetic background: ΔmarA
# [18] = 92.1 µg/ml, genetic background: Δrob
# [19] = 92.1 µg/ml, genetic background: ΔsoxS
# [20] = 184.2 µg/ml, genetic background: wild type
# [21] = 184.2 µg/ml, genetic background: ΔmarA
# [22] = 184.2 µg/ml, genetic background: Δrob
# [23] = 184.2 µg/ml, genetic background: ΔsoxS
compound,measurement,setting,value
COc1cc(/C=C/C(=O)CC(=O)/C=C/c2ccc(O)c(OC)c2)ccc1O [Curcumin],promoter activity interaction Z-score,[1]; [8],-0.214 ± 0.21
same,promoter activity interaction Z-score,[1]; [9],1.82 ± 1
same,promoter activity interaction Z-score,[1]; [10],0.162 ± 0.49
same,promoter activity interaction Z-score,[1]; [11],0.139 ± 0.18
same,promoter activity interaction Z-score,[1]; [12],0.341 ± 0.83
same,promoter activity interaction Z-score,[1]; [13],1.2 ± 0.066
same,promoter activity interaction Z-score,[1]; [14],0.14 ± 0.34
same,promoter activity interaction Z-score,[1]; [15],0.0402 ± 0.48
same,promoter activity interaction Z-score,[1]; [16],0.529 ± 0.2
same,promoter activity interaction Z-score,[1]; [17],1.08 ± 0.031
same,promoter activity interaction Z-score,[1]; [18],0.869 ± 0.75
same,promoter activity interaction Z-score,[1]; [19],0.0855 ± 0.34
same,promoter activity interaction Z-score,[1]; [20],0.33 ± 0.052
same,promoter activity interaction Z-score,[1]; [21],1.06 ± 1.1
same,promoter activity interaction Z-score,[1]; [22],1.36 ± 1.6
same,promoter activity interaction Z-score,[1]; [23],0.0296 ± 0.41
same,promoter activity interaction Z-score,[2]; [8],0.0587 ± 1
same,promoter activity interaction Z-score,[2]; [9],0.238 ± 0.1
same,promoter activity interaction Z-score,[2]; [10],0.099 ± 0.28
same,promoter activity interaction Z-score,[2]; [11],0.112 ± 0.41
same,promoter activity interaction Z-score,[2]; [12],-0.237 ± 0.12
same,promoter activity interaction Z-score,[2]; [13],0.377 ± 0.29
same,promoter activity interaction Z-score,[2]; [14],-0.00179 ± 0.26
same,promoter activity interaction Z-score,[2]; [15],-0.0875 ± 0.19
same,promoter activity interaction Z-score,[2]; [16],0.812 ± 0.01
same,promoter activity interaction Z-score,[2]; [17],1.05 ± 0.41
same,promoter activity interaction Z-score,[2]; [18],0.00921 ± 0.51
same,promoter activity interaction Z-score,[2]; [19],-0.225 ± 0.28
same,promoter activity interaction Z-score,[2]; [20],0.402 ± 1
same,promoter activity interaction Z-score,[2]; [21],-0.341 ± 0.046
same,promoter activity interaction Z-score,[2]; [22],0.198 ± 0.15
same,promoter activity interaction Z-score,[2]; [23],-0.312 ± 0.3
same,promoter activity interaction Z-score,[3]; [8],-0.542 ± 0.23
same,promoter activity interaction Z-score,[3]; [9],0.217 ± 0.034
same,promoter activity interaction Z-score,[3]; [10],-0.24 ± 0.022
same,promoter activity interaction Z-score,[3]; [11],-0.0851 ± 0.53
same,promoter activity interaction Z-score,[3]; [12],-0.984 ± 0.24
same,promoter activity interaction Z-score,[3]; [13],0.275 ± 0.043
same,promoter activity interaction Z-score,[3]; [14],-0.0884 ± 0.0078
same,promoter activity interaction Z-score,[3]; [15],0.00161 ± 0.34
same,promoter activity interaction Z-score,[3]; [16],-0.158 ± 0.37
same,promoter activity interaction Z-score,[3]; [17],0.257 ± 0.096
same,promoter activity interaction Z-score,[3]; [18],-0.122 ± 0.094
same,promoter activity interaction Z-score,[3]; [19],-0.241 ± 0.17
same,promoter activity interaction Z-score,[3]; [20],-0.608 ± 0.096
same,promoter activity interaction Z-score,[3]; [21],0.122 ± 0.096
same,promoter activity interaction Z-score,[3]; [22],-0.251 ± 0.11
same,promoter activity interaction Z-score,[3]; [23],0.0295 ± 0.21
same,promoter activity interaction Z-score,[4]; [8],-0.638 ± 0.26
same,promoter activity interaction Z-score,[4]; [9],0.332 ± 0.5
same,promoter activity interaction Z-score,[4]; [10],0.137 ± 1.3
same,promoter activity interaction Z-score,[4]; [11],-0.824 ± 0.29
same,promoter activity interaction Z-score,[4]; [12],-0.568 ± 0.12
same,promoter activity interaction Z-score,[4]; [13],0.31 ± 0.57
same,promoter activity interaction Z-score,[4]; [14],0.208 ± 0.91
same,promoter activity interaction Z-score,[4]; [15],-0.0625 ± 1.2
same,promoter activity interaction Z-score,[4]; [16],-0.201 ± 0.71
same,promoter activity interaction Z-score,[4]; [17],-0.362 ± 0.33
same,promoter activity interaction Z-score,[4]; [18],0.836 ± 0.9
same,promoter activity interaction Z-score,[4]; [19],-0.27 ± 0.58
same,promoter activity interaction Z-score,[4]; [20],-0.368 ± 0.11
same,promoter activity interaction Z-score,[4]; [21],-0.675 ± 0.88
same,promoter activity interaction Z-score,[4]; [22],-0.647 ± 0.46
same,promoter activity interaction Z-score,[4]; [23],-0.351 ± 0.82
same,promoter activity interaction Z-score,[5]; [8],0.788 ± 0.71
same,promoter activity interaction Z-score,[5]; [9],1.07 ± 0.14
same,promoter activity interaction Z-score,[5]; [10],0.0477 ± 0.46
same,promoter activity interaction Z-score,[5]; [11],0.332 ± 0.6
same,promoter activity interaction Z-score,[5]; [12],0.38 ± 0.33
same,promoter activity interaction Z-score,[5]; [13],1.13 ± 0.87
same,promoter activity interaction Z-score,[5]; [14],0.606 ± 0.79
same,promoter activity interaction Z-score,[5]; [15],0.859 ± 0.5
same,promoter activity interaction Z-score,[5]; [16],0.913 ± 0.078
same,promoter activity interaction Z-score,[5]; [17],0.411 ± 0.0043
same,promoter activity interaction Z-score,[5]; [18],0.829 ± 1.5
same,promoter activity interaction Z-score,[5]; [19],-0.797 ± 0.19
same,promoter activity interaction Z-score,[5]; [20],-0.161 ± 0.49
same,promoter activity interaction Z-score,[5]; [21],0.0014 ± 0.21
same,promoter activity interaction Z-score,[5]; [22],0.959 ± 1.3
same,promoter activity interaction Z-score,[5]; [23],0.501 ± 0.48
same,promoter activity interaction Z-score,[6]; [8],-0.156 ± 0.019
same,promoter activity interaction Z-score,[6]; [9],0.209 ± 0.098
same,promoter activity interaction Z-score,[6]; [10],-0.0921 ± 0.039
same,promoter activity interaction Z-score,[6]; [11],0.264 ± 0.5
same,promoter activity interaction Z-score,[6]; [12],-0.559 ± 0.02
same,promoter activity interaction Z-score,[6]; [13],0.12 ± 0.11
same,promoter activity interaction Z-score,[6]; [14],-0.0695 ± 0.0052
same,promoter activity interaction Z-score,[6]; [15],0.244 ± 0.33
same,promoter activity interaction Z-score,[6]; [16],-0.204 ± 0.11
same,promoter activity interaction Z-score,[6]; [17],-0.148 ± 0.051
same,promoter activity interaction Z-score,[6]; [18],-0.206 ± 0.015
same,promoter activity interaction Z-score,[6]; [19],-0.186 ± 0.41
same,promoter activity interaction Z-score,[6]; [20],-0.42 ± 0.036
same,promoter activity interaction Z-score,[6]; [21],-0.399 ± 0.12
same,promoter activity interaction Z-score,[6]; [22],-0.341 ± 0.14
same,promoter activity interaction Z-score,[6]; [23],-0.153 ± 0.15
same,promoter activity interaction Z-score,[7]; [8],-0.731 ± 0.53
same,promoter activity interaction Z-score,[7]; [9],-0.0769 ± 0.49
same,promoter activity interaction Z-score,[7]; [10],-0.819 ± 0.47
same,promoter activity interaction Z-score,[7]; [11],0.356 ± 0.35
same,promoter activity interaction Z-score,[7]; [12],-0.815 ± 0.45
same,promoter activity interaction Z-score,[7]; [13],0.181 ± 0.66
same,promoter activity interaction Z-score,[7]; [14],-0.0696 ± 0.8
same,promoter activity interaction Z-score,[7]; [15],-0.467 ± 0.52
same,promoter activity interaction Z-score,[7]; [16],-0.469 ± 0.65
same,promoter activity interaction Z-score,[7]; [17],0.826 ± 0.17
same,promoter activity interaction Z-score,[7]; [18],-0.739 ± 0.063
same,promoter activity interaction Z-score,[7]; [19],0.259 ± 0.43
same,promoter activity interaction Z-score,[7]; [20],-0.549 ± 0.6
same,promoter activity interaction Z-score,[7]; [21],-0.037 ± 0.23
same,promoter activity interaction Z-score,[7]; [22],-0.376 ± 0.11
same,promoter activity interaction Z-score,[7]; [23],0.000633 ± 0.47
